From PubChem BioAssay (EPA / NIEHS) come the findings set out here.

In assay [1] the target is Oxysterols receptor LXR-beta (Homo sapiens) (UniProt P55055). Kind of assay: ATG_LXRb_TRANS: Attagene TRANS-FACTORIAL HepG2 Assay for human Liver X Receptor beta (LXRb) (AID 2282981). The conditions noted are these: HepG2 Attagene TRANS GAL4-LXRb reporter, mRNA. Summed up: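 Measures induction of a Gal4-driven reporter transcript in HepG2 cells expressing an exogenous LXRb-Gal4 fusion. Cells are exposed to compound for 24 h before RNA isolation and RT-PCR with capillary electrophoresis detection.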
Chain of Oxysterols receptor LXR-beta (Homo sapiens) (P55055 whole entry, looked up, the tested form may be a part): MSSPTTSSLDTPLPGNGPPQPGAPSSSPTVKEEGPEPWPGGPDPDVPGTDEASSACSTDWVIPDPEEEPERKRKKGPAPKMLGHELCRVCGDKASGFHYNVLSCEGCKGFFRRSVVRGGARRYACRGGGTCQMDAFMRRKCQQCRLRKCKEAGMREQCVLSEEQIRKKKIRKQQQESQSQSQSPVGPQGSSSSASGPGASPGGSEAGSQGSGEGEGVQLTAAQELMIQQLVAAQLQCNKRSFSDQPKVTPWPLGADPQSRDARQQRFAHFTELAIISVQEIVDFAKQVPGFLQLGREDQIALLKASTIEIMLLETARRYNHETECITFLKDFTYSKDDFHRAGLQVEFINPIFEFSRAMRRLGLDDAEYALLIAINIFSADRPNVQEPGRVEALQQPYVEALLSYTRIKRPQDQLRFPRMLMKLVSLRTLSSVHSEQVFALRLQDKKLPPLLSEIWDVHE

A short description of assay [2]: ATG_M_06_TRANS: Attagene TRANS-FACTORIAL HepG2 Assay for M06 Transcription Factor (Internal Marker) (AID 2282983). The following applies: HepG2 Attagene TRANS M06 internal marker reporter. In outline: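 In this multiplexed HepG2 system, compounds are incubated 24 h with cells carrying GAL4-UAS reporter units. Reporter RNA is amplified and resolved by capillary electrophoresis, and induction is scored against DMSO.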

The target of assay [3] is Transcriptional activator Myb (Homo sapiens) (UniProt P10242). Kind of assay: ATG_Myb_CIS: Attagene CIS-FACTORIAL HepG2 Assay for human Myeloblastosis (Myb) Proto-Oncogene Transcription Factor (AID 2282986; active = hit-call score of the fitted dose curve at least 0.9, where 1 is the maximum; inactive = score below 0.9). The conditions noted are these: HepG2 Attagene CIS-FACTORIAL Myb reporter transcription; actives raise or lower the signal. In outline:
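After 24 h of compound dosing, total RNA from transfected HepG2 cells is reverse-transcribed and the reporter sequences amplified, labeled and separated by capillary electrophoresis. Values come from bidirectional fitting against DMSO.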

For assay [4], the target named is Nuclear respiratory factor 1 (Homo sapiens) (UniProt Q16656). Kind of assay: ATG_NRF1_CIS: Attagene CIS-FACTORIAL HepG2 Assay for human Nuclear Respiratory Factor 1 (NRF1) Orphan Gene (AID 2282987; active = hit-call score of the fitted dose curve at least 0.9, where 1 is the maximum; inactive = score below 0.9). The following applies: HepG2 NRF1 cis-element reporter, Attagene multiplex; actives raise or lower the signal. In outline: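 Measured: fluorescent reporter-specific RT-PCR products from transfected HepG2 cells, separated by capillary electrophoresis. Exposure lasted 24 h. Analysis used bidirectional curve fitting with DMSO as negative control.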
Chain of Nuclear respiratory factor 1 (Homo sapiens) (Q16656 whole entry, looked up): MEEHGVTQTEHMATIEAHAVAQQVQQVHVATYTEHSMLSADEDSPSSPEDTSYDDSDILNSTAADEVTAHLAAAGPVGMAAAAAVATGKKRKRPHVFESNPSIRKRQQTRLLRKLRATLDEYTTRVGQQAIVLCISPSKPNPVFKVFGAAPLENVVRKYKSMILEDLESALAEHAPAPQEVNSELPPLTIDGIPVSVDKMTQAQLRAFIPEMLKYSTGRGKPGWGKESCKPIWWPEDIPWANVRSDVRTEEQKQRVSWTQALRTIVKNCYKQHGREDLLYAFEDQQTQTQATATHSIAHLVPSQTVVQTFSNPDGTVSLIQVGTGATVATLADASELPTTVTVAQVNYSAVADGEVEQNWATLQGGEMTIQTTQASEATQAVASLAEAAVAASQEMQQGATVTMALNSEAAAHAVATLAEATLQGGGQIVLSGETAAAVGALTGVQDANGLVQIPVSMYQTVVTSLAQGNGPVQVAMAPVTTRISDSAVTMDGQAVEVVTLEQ

In assay [5] the target is Nuclear receptor subfamily 4 group A member 2 (Homo sapiens) (UniProt P43354). Kind of assay: ATG_NURR1_TRANS: Attagene TRANS-FACTORIAL HepG2 Assay for human Nuclear Receptor Related Protein 1 (NURR1) (AID 2282985). The following applies: HepG2 Attagene TRANS reporter, mRNA readout. Summed up: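 Chimeric NR-Gal4 fusion activity measured in HepG2 after 24 h treatment. Reporter transcripts detected by RT-PCR and capillary electrophoresis fluorescence; positive-direction curve fitting against DMSO.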
Chain of Nuclear receptor subfamily 4 group A member 2 (Homo sapiens) (P43354 whole entry, looked up, the tested form may be a part): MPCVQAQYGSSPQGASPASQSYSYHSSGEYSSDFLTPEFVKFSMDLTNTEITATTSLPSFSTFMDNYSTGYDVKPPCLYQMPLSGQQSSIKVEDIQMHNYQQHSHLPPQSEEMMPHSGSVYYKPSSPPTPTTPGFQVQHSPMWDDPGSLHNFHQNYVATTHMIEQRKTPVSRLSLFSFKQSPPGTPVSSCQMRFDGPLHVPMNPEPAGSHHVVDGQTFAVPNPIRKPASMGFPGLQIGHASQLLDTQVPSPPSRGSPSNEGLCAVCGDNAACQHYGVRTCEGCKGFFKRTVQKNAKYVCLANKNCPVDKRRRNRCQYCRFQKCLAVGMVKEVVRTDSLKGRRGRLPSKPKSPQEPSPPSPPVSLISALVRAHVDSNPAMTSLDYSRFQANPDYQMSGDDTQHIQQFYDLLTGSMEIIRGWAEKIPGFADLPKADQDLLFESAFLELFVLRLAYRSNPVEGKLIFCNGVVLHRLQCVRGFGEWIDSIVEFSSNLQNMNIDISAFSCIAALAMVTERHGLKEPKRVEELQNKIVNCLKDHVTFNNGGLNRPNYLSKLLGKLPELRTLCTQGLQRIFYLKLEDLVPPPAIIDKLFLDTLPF

Assay [6] deals with Oxysterols receptor LXR-alpha (Homo sapiens) (UniProt Q13133). The assay is described as follows: ATG_LXRa_TRANS: Attagene TRANS-FACTORIAL HepG2 Assay for human Liver X Receptor alpha (LXRa) (AID 2282980). The following applies: HepG2 Attagene TRANS reporter, LXRa transactivation. In outline: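 HepG2 cells were transiently transfected with multiplexed reporter units driven by chimeric LXRa–GAL4 fusion proteins, then dosed for 24 h. Reporter mRNA was quantified by RT-PCR, fluorescent labelling and capillary electrophoresis; gain of signal fitted against DMSO baseline.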
Chain of Oxysterols receptor LXR-alpha (Homo sapiens) (Q13133 whole entry, looked up, the tested form may be a part): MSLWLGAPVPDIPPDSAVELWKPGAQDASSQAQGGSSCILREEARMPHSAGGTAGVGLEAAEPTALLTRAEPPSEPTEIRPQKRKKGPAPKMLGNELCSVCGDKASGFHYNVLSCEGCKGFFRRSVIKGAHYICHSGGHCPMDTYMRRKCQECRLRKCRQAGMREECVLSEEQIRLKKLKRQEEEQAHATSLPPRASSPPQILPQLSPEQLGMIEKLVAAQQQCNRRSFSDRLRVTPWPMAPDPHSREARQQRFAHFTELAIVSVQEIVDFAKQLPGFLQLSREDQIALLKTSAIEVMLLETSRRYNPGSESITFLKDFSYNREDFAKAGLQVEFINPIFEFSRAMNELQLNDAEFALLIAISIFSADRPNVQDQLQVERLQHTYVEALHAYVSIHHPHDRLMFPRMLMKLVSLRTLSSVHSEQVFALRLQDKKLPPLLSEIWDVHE

The nature of assay [7]: ATG_M_32_TRANS: Attagene TRANS-FACTORIAL HepG2 Assay for M32 Transcription Factor (Internal Marker) (AID 2282984).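 Also: transcript level of a background control reporter unit measured by RT-PCR and capillary electrophoresis.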 The following applies: HepG2 Attagene TRANS M32 internal marker reporter. In outline:
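After 24 h dosing of transfected HepG2 cells, total RNA was reverse-transcribed, reporter sequences PCR-amplified, 6-FAM labelled by primer extension and HpaI-digested before capillary electrophoresis. Signal increase over DMSO was fitted.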

The target of assay [8] is Hepatocyte nuclear factor 4-alpha (Homo sapiens) (UniProt P41235). The assay is described as follows: ATG_HNF4a_TRANS: Attagene TRANS-FACTORIAL HepG2 Assay for human Hepatocyte Nuclear Factor 4 alpha (HNF4a) (AID 2282982). The conditions noted are these: HepG2 HNF4a transactivation reporter, mRNA readout. In outline: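 In this trans-factorial format, a chimeric HNF4a-GAL4 fusion drives a GAL4-UAS reporter in transfected HepG2 liver cells. After 24 h treatment, reporter mRNA induction is measured by RT-PCR with capillary electrophoresis, relative to DMSO.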
Chain of Hepatocyte nuclear factor 4-alpha (Homo sapiens) (P41235 whole entry, looked up, the tested form may be a part): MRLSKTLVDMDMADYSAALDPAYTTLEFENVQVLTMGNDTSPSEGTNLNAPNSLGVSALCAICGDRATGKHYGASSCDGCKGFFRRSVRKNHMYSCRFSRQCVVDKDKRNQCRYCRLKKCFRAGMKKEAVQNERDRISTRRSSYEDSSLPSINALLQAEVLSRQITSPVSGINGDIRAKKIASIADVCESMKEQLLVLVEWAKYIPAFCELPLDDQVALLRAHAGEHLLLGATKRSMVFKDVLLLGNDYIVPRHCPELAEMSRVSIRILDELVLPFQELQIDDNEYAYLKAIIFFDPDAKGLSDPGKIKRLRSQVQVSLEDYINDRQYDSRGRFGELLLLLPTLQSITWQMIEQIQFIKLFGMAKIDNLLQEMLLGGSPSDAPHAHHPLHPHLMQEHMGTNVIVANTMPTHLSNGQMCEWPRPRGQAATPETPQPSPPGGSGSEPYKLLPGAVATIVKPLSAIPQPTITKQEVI

Results filed as inconclusive are left out. Calls of active or inactive are those of the source. The calls were made as follows, unless noted: active = hit-call score of the fitted dose curve at least 0.9, where 1 is the maximum; inconclusive = response in the unintended direction; inactive = score below 0.9.

Chain of Transcriptional activator Myb (Homo sapiens) (P10242 whole entry, looked up): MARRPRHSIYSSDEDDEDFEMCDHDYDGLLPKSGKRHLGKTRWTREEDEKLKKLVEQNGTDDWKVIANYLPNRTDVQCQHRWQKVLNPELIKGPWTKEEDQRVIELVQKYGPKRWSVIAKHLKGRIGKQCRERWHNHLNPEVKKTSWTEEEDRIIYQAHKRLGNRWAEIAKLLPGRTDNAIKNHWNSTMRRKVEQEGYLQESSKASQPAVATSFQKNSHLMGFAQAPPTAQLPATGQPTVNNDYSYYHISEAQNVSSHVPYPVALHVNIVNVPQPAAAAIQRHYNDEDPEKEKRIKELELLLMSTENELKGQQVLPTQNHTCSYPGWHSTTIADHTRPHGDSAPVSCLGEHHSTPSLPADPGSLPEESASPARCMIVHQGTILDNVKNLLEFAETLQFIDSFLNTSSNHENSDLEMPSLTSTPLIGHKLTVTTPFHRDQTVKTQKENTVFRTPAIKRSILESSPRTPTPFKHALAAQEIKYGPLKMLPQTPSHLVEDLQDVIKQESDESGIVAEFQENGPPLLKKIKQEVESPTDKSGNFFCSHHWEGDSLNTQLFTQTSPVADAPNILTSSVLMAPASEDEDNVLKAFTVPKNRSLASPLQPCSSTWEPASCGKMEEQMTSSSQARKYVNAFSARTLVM

On to `CC(C)(C)OOC(=O)c1ccccc1`, for which the compound was classed as inactive in assay [1], in assay [2] and in assay [4]. In addition, the AC50 in assay [3] was 153 µM (active).
For `c1ccc2c(c1)-c1cccc3cccc-2c13`, the call in assay [2], in assay [3] and in assay [4] was inactive. Further, the AC50 in assay [5] is 160 µM (active).
As for `CCN(CC)N=O`, the call in assay [6], in assay [2], in assay [3] and in assay [4] was inactive.
Take `Cc1ccc(N)c(N)c1`: the outcome in assay [2], in assay [3] and in assay [4] was inactive.
For `CCCCC(CC)COC(=O)c1ccc(C(=O)OCC(CC)CCCC)c(C(=O)OCC(CC)CCCC)c1` (stereo not given), the outcome in assay [1], in assay [2], in assay [5], in assay [3] and in assay [4] was inactive.
Take `Cc1ccc(N)cc1`: the compound was called inactive in assay [7], in assay [5], in assay [3] and in assay [4].
Consider `CC(O)CCO` (stereo not given), for which the result in assay [1], in assay [8], in assay [2], in assay [7], in assay [5] and in assay [3] was inactive. The result in assay [4] was inactive.
Turning to `COC(=O)Nc1nc2ccccc2[nH]1`, the call in assay [1], in assay [8], in assay [2], in assay [7], in assay [5] and in assay [3] was inactive. For the same compound, the compound was classed as inactive in assay [4].
For `CCN(CC)CCO`, the outcome in assay [1], in assay [2], in assay [5], in assay [3] and in assay [4] was inactive.
As for `Cc1ccc(N=C=O)cc1N=C=O`, the outcome in assay [2], in assay [3] and in assay [4] was inactive.
Take `Cc1ccc([N+](=O)[O-])cc1`: the compound was classed as inactive in assay [2], in assay [3] and in assay [4].
For the compound `O=Cc1ccco1`, the compound was classed as inactive in assay [6], in assay [8], in assay [5], in assay [3] and in assay [4].
With `CS(=O)(=O)NC(=O)c1cc(Oc2ccc(C(F)(F)F)cc2Cl)ccc1[N+](=O)[O-]`, the result in assay [7], in assay [3] and in assay [4] was inactive.
For the compound `OCCOCCO`, the compound was called inactive in assay [6], in assay [1], in assay [8], in assay [7], in assay [3] and in assay [4].
In the case of `C1=Cc2cccc3cccc1c23`, the outcome in assay [1], in assay [8], in assay [2], in assay [7], in assay [5] and in assay [3] was inactive. Moreover, the result in assay [4] was inactive.
For `ClC1=C(Cl)[C@]2(Cl)[C@H]3[C@H]([C@@H]4C=C[C@H]3C4)[C@@]1(Cl)C2(Cl)Cl`, the call in assay [8], in assay [5], in assay [3] and in assay [4] was inactive.
For the compound `CC(C)(C)OOC(C)(C)CCC(C)(C)OOC(C)(C)C`, the compound was called inactive in assay [6], in assay [2], in assay [5], in assay [3] and in assay [4].
Take `COC(=O)c1ccccc1N`: the call in assay [6], in assay [3] and in assay [4] was inactive.
As for `CCC12COCN1COC2`, the compound was classed as inactive in assay [6], in assay [1], in assay [8], in assay [3] and in assay [4].
`Nc1cc(Cl)cc(C(=O)O)c1Cl`: the result in assay [8], in assay [2], in assay [3] and in assay [4] was inactive.
Turning to `O=C1CCCO1`, the result in assay [1], in assay [8], in assay [2], in assay [3] and in assay [4] was inactive.
As to `[O-][Cl+]O`, the outcome in assay [6], in assay [8], in assay [2], in assay [7], in assay [5] and in assay [3] was inactive. Besides, the compound was classed as inactive in assay [4].
Turning to `N#CC(Br)(Br)C(N)=O`, the call in assay [2], in assay [5], in assay [3] and in assay [4] was inactive.
As for `C[N+](C)(C)CC1CO1` (stereo not given), the compound was classed as inactive in assay [1], in assay [7], in assay [3] and in assay [4].
Turning to `CCOc1cccc(C2(N3CCN(c4ccccc4)CC3)CCC(C)CC2)c1` (stereo not given), the compound was called inactive in assay [2], in assay [3] and in assay [4].
Regarding `Clc1ccc(Cl)c(Cl)c1`, the call in assay [1], in assay [8], in assay [2], in assay [5], in assay [3] and in assay [4] was inactive.
